# Source: the supplement of paper PMC6897291
# Where a name gives a salt, the structure may show the parent alone.
# Key:
# U-2932 [1] = experiment: growth inhibition by drug alone (1 - RLU/untreated control) (fraction); higher = stronger inhibition; conditions: 177Lu-lilotomab satetraxetan 0 ug/ml
# In short: (§1)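 Compound doses on the pre-printed Selleck Cambridge Cancer Compound library plates were 10/100 nM for RIVA cells and 10/1,000 nM for U-2932 cells, seeded at 3,000 cells/well. Before seeding, cells were washed after 18 h with or without a radiolabelled anti-CD37 antibody conjugate (~600 MBq/mg; 0.5 µg/ml RIVA, 1 µg/ml U-2932). Growth inhibition was derived from RealTime-Glo luminescence relative to untreated no-drug control wells. Readings were taken daily starting on day 3, each after 1 h at 37°C, and each well's RLU was divided by the mean of 48 such wells per plate and subtracted from 1.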
# RIVA [2] = experiment: as above; conditions: 177Lu-lilotomab satetraxetan 0 ug/ml
# In short: as §1
# U-2932 [3] = experiment: growth inhibition by drug plus 177Lu-lilotomab satetraxetan (1 - RLU/untreated control) (fraction); higher = stronger inhibition; conditions: 177Lu-lilotomab satetraxetan 1 ug/ml
# In short: as §1
# RIVA [4] = experiment: as above; conditions: 177Lu-lilotomab satetraxetan 0.5 ug/ml
# In short: as §1
Structure (SMILES),"growth inhibition by drug alone (U-2932 [1]; 10 nM, time (day): 3)","growth inhibition by drug alone (U-2932 [1]; 10 nM, time (day): 4)","growth inhibition by drug alone (U-2932 [1]; 10 nM, time (day): 5)","growth inhibition by drug alone (U-2932 [1]; 10 nM, time (day): 6)","growth inhibition by drug alone (U-2932 [1]; 1000 nM, time (day): 3)","growth inhibition by drug alone (U-2932 [1]; 1000 nM, time (day): 4)","growth inhibition by drug alone (U-2932 [1]; 1000 nM, time (day): 5)","growth inhibition by drug alone (U-2932 [1]; 1000 nM, time (day): 6)","growth inhibition by drug alone (RIVA [2]; 10 nM, time (day): 3)","growth inhibition by drug alone (RIVA [2]; 10 nM, time (day): 4)","growth inhibition by drug alone (RIVA [2]; 10 nM, time (day): 5)","growth inhibition by drug alone (RIVA [2]; 10 nM, time (day): 6)","growth inhibition by drug alone (RIVA [2]; 100 nM, time (day): 3)","growth inhibition by drug alone (RIVA [2]; 100 nM, time (day): 4)","growth inhibition by drug alone (RIVA [2]; 100 nM, time (day): 5)","growth inhibition by drug alone (RIVA [2]; 100 nM, time (day): 6)","growth inhibition by drug plus 177Lu-lilotomab satetraxetan (U-2932 [3]; 10 nM, time (day): 3)","growth inhibition by drug plus 177Lu-lilotomab satetraxetan (U-2932 [3]; 10 nM, time (day): 4)","growth inhibition by drug plus 177Lu-lilotomab satetraxetan (U-2932 [3]; 10 nM, time (day): 5)","growth inhibition by drug plus 177Lu-lilotomab satetraxetan (U-2932 [3]; 10 nM, time (day): 6)","growth inhibition by drug plus 177Lu-lilotomab satetraxetan (U-2932 [3]; 1000 nM, time (day): 3)","growth inhibition by drug plus 177Lu-lilotomab satetraxetan (U-2932 [3]; 1000 nM, time (day): 4)","growth inhibition by drug plus 177Lu-lilotomab satetraxetan (U-2932 [3]; 1000 nM, time (day): 5)","growth inhibition by drug plus 177Lu-lilotomab satetraxetan (U-2932 [3]; 1000 nM, time (day): 6)","growth inhibition by drug plus 177Lu-lilotomab satetraxetan (RIVA [4]; 10 nM, time (day): 3)","growth inhibition by drug plus 177Lu-lilotomab satetraxetan (RIVA [4]; 10 nM, time (day): 4)","growth inhibition by drug plus 177Lu-lilotomab satetraxetan (RIVA [4]; 10 nM, time (day): 5)","growth inhibition by drug plus 177Lu-lilotomab satetraxetan (RIVA [4]; 10 nM, time (day): 6)","growth inhibition by drug plus 177Lu-lilotomab satetraxetan (RIVA [4]; 100 nM, time (day): 3)","growth inhibition by drug plus 177Lu-lilotomab satetraxetan (RIVA [4]; 100 nM, time (day): 4)","growth inhibition by drug plus 177Lu-lilotomab satetraxetan (RIVA [4]; 100 nM, time (day): 5)","growth inhibition by drug plus 177Lu-lilotomab satetraxetan (RIVA [4]; 100 nM, time (day): 6)"
CCN1CCN(Cc2ccc(-c3cc4c(N[C@H](C)c5ccccc5)ncnc4[nH]3)cc2)CC1,-0.00148,0.0172,0.023,0.0324,-0.166,-0.174,-0.287,-0.315,-0.0711,-0.0709,-0.153,-0.452,-0.2,-0.171,-0.217,-0.348,-0.00551,0.0118,0.0153,0.0829,-0.206,-0.119,-0.121,-0.0824,0.45,0.538,0.553,0.545,0.314,0.416,0.435,0.409
COC(=O)Nc1nc2cc(C(=O)c3cccs3)ccc2[nH]1 [Nocodazole],0.162,0.111,0.0124,-0.0733,0.959,0.967,0.972,0.977,-0.0176,-0.0388,-0.162,-0.595,0.948,0.956,0.957,0.953,0.00977,0.0511,0.0524,0.13,0.971,0.978,0.982,0.984,0.402,0.532,0.541,0.547,0.956,0.968,0.974,0.979
Cn1cnc(N)c2ncnc1-2 [3-Methyladenine],0.0713,0.0365,0.0189,0.0577,0.00855,0.0177,-0.0282,-0.00202,0.018,-0.00798,-0.0197,-0.0603,-0.346,-0.249,-0.276,-0.338,0.0187,0.0789,0.12,0.165,-0.00331,0.0603,0.0974,0.207,0.557,0.602,0.615,0.612,0.517,0.565,0.57,0.56
COc1c(C)c2c(c(O)c1C/C=C(\C)CCC(=O)O)C(=O)OC2 [Mycophenolic (Mycophenolate)],0.183,0.162,0.104,0.147,0.779,0.83,0.78,0.716,0.102,0.108,0.06,-0.0787,0.409,0.362,0.284,0.202,0.128,0.131,0.191,0.311,0.759,0.81,0.733,0.662,0.534,0.601,0.625,0.635,0.712,0.719,0.736,0.739
C#Cc1cccc(Nc2ncnc3cc(OCCOC)c(OCCOC)cc23)c1 [Erlotinib HCl],0.33,0.251,0.131,0.0458,0.731,0.715,0.655,0.621,0.349,0.233,0.131,-0.221,0.656,0.642,0.6,0.46,0.195,0.2,0.208,0.267,0.712,0.704,0.691,0.685,0.595,0.534,0.536,0.524,0.791,0.81,0.788,0.724
OCCn1cc(-c2cnc3nnn(Cc4ccc5ncccc5c4)c3n2)cn1,0.0403,0.00489,-0.0584,-0.156,-0.178,-0.0659,-0.175,-0.214,0.0383,0.00592,-0.0414,-0.165,-0.319,-0.278,-0.299,-0.402,-0.0346,0.043,0.0857,0.105,0.0296,0.08,0.0788,0.176,0.521,0.575,0.599,0.603,0.384,0.474,0.467,0.46
C=CC(=O)Nc1cccc(Oc2nc(Nc3ccc(N4CCN(C)CC4)cc3OC)ncc2Cl)c1,-0.0921,-0.0614,-0.0383,0.12,0.122,0.0694,0.0278,0.0218,-0.189,-0.196,-0.216,-0.258,-0.151,-0.238,-0.251,-0.328,-0.102,-0.073,-0.0211,0.138,0.163,0.104,0.0972,0.216,0.397,0.494,0.517,0.516,0.215,0.265,–,–
